# Inconclusive results are not listed. Calls of active or inactive are those of the source. Rule for the calls: active = hit-call score of the fitted dose curve at least 0.9, where 1 is the maximum; inconclusive = response in the unintended direction; inactive = score below 0.9.
# Assays:
# [1] = target: human Protein Tyrosine Phosphatase Non-receptor Type 6 (PTPN6), PTPN6 (gene 5777) (UniProt P29350); assay: NVS_ENZ_hPTPN6: NovaScreen (NVS) Enzymatic Assay for human Protein Tyrosine Phosphatase Non-receptor Type 6 (PTPN6) (AID 2283210)
# How it was run: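 Recombinant human PTPN6 from SF9 cells, enzyme activity followed by fluorescence after mobility-shift separation of substrate and product at 1.33 h. Chemicals first tested at a single 25 uM in duplicate, then confirmed across concentration series; loss of signal relative to DMSO.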
# [2] = target: human Protein Tyrosine Phosphatase Receptor Type F (PTPRF), PTPRF (gene 5792) (UniProt P10586); assay: NVS_ENZ_hPTPRF: NovaScreen (NVS) Enzymatic Assay for human Protein Tyrosine Phosphatase Receptor Type F (PTPRF) (AID 2283213)
# How it was run: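 Cell-free fluorescence enzyme assay with recombinant protein and substrate; product separated by electrophoretic mobility shift. Read 1 h after dosing, single 25 uM duplicate screen, then concentration-response up to 50 uM; loss of signal vs DMSO.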
# [3] = target: human Protein Tyrosine Phosphatase Receptor Type M (PTPRM), PTPRM (gene 5797) (UniProt P28827); assay: NVS_ENZ_hPTPRM: NovaScreen (NVS) Enzymatic Assay for human Protein Tyrosine Phosphatase Receptor Type M (PTPRM) (AID 2283215)
# Experimental: NVS_ENZ_hPTPRM is a biochemical, single-readout assay that uses extracted gene-proteins in a cell-free assay. Measurements were taken 1.33 hours after chemical dosing in a 384-well plate.NVS_ENZ_hPTPRM is one of one assay component(s) measured or calculated from the NVS_ENZ_hPTPRM assay. It is designed to make measurements of enzyme activity, a form of enzyme reporter, as detected with fluorescence intensity signals by Fluorescence and electrophoretic mobility shift technology.Data from the assay component NVS_ENZ_hPTPRM was analyzed into 1 assay endpoint. This assay endpoint, NVS_ENZ_hPTPRM, was analyzed in the positive analysis fitting direction relative to DMSO as the negative control and baseline of activity. Using a type of enzyme reporter, loss-of-signal activity can be used to understand changes in the enzymatic activity as they relate to the gene PTPRM. Furthermore, this assay endpoint can be referred to as a primary readout, because this assay has produced multiple assay endpoints where this one serves a enzymatic activity function. To generalize the intended target to other relatable targets, this assay endpoint is annotated to the phosphatase intended target family, where the subfamily is receptor tyrosine phosphatase. […]
# human Protein Tyrosine Phosphatase Receptor Type F (PTPRF), PTPRF (gene 5792), sequence (P10586 whole entry, looked up): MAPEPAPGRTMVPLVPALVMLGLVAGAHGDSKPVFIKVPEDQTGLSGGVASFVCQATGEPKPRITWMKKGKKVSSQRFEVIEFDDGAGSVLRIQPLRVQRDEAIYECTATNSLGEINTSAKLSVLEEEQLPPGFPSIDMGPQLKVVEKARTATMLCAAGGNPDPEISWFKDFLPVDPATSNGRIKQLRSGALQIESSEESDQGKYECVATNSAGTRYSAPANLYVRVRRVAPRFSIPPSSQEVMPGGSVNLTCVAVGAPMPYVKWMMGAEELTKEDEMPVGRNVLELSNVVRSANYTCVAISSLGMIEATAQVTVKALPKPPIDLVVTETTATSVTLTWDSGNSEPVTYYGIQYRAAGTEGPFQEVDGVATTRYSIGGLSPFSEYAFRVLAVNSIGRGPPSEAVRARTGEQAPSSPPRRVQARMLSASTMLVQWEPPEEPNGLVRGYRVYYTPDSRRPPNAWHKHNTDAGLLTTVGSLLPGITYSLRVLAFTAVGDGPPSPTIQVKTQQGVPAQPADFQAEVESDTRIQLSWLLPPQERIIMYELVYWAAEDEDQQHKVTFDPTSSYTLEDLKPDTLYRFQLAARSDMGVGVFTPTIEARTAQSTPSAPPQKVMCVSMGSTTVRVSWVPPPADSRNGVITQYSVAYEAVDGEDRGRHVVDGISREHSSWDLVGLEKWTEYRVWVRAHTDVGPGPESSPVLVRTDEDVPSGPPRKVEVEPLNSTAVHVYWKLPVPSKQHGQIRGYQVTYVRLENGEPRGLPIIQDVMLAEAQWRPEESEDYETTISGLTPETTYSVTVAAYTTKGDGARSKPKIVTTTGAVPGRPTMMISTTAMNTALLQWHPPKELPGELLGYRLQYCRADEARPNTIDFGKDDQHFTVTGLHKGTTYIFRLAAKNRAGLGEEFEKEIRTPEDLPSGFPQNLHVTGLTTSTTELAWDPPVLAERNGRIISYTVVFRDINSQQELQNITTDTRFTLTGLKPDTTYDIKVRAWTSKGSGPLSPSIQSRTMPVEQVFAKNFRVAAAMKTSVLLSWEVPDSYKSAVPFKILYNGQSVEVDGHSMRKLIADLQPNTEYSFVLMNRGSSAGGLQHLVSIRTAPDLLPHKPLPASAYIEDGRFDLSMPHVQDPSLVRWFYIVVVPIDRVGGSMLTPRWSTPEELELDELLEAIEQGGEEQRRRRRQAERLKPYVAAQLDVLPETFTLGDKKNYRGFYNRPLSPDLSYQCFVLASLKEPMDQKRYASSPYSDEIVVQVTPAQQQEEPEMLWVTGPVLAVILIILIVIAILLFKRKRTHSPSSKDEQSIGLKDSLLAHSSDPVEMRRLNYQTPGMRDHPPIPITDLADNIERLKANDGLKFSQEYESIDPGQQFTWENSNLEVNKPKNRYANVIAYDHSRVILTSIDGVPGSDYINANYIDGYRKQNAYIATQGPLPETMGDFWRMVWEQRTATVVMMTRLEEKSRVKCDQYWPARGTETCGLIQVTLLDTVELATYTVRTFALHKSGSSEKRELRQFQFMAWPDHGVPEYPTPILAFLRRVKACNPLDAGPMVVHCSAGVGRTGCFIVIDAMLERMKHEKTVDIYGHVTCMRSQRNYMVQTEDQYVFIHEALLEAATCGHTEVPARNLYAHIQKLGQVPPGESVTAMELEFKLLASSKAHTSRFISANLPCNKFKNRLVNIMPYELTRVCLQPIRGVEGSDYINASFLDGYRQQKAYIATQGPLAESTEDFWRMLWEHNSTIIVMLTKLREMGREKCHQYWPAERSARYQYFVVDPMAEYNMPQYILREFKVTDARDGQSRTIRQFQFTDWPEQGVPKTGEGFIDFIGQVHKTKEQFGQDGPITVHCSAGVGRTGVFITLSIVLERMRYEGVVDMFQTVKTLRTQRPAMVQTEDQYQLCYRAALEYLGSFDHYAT
# human Protein Tyrosine Phosphatase Non-receptor Type 6 (PTPN6), PTPN6 (gene 5777), sequence (P29350 whole entry, looked up): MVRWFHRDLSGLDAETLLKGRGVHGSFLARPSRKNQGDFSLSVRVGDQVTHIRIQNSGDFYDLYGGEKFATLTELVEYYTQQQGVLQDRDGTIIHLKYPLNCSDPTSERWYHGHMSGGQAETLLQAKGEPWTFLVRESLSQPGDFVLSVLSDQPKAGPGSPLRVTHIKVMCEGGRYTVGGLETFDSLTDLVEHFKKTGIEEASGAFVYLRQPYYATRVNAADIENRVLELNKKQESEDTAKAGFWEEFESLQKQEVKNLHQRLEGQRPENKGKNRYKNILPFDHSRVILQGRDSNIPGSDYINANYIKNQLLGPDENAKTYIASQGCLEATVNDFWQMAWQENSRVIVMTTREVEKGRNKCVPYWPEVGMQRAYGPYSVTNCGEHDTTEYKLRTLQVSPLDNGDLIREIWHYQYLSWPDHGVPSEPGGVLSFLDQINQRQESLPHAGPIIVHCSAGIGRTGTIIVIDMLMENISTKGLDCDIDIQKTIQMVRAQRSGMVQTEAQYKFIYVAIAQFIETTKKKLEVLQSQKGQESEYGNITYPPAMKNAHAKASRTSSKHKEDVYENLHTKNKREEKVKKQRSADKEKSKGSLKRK
# human Protein Tyrosine Phosphatase Receptor Type M (PTPRM), PTPRM (gene 5797), sequence (P28827 whole entry, looked up): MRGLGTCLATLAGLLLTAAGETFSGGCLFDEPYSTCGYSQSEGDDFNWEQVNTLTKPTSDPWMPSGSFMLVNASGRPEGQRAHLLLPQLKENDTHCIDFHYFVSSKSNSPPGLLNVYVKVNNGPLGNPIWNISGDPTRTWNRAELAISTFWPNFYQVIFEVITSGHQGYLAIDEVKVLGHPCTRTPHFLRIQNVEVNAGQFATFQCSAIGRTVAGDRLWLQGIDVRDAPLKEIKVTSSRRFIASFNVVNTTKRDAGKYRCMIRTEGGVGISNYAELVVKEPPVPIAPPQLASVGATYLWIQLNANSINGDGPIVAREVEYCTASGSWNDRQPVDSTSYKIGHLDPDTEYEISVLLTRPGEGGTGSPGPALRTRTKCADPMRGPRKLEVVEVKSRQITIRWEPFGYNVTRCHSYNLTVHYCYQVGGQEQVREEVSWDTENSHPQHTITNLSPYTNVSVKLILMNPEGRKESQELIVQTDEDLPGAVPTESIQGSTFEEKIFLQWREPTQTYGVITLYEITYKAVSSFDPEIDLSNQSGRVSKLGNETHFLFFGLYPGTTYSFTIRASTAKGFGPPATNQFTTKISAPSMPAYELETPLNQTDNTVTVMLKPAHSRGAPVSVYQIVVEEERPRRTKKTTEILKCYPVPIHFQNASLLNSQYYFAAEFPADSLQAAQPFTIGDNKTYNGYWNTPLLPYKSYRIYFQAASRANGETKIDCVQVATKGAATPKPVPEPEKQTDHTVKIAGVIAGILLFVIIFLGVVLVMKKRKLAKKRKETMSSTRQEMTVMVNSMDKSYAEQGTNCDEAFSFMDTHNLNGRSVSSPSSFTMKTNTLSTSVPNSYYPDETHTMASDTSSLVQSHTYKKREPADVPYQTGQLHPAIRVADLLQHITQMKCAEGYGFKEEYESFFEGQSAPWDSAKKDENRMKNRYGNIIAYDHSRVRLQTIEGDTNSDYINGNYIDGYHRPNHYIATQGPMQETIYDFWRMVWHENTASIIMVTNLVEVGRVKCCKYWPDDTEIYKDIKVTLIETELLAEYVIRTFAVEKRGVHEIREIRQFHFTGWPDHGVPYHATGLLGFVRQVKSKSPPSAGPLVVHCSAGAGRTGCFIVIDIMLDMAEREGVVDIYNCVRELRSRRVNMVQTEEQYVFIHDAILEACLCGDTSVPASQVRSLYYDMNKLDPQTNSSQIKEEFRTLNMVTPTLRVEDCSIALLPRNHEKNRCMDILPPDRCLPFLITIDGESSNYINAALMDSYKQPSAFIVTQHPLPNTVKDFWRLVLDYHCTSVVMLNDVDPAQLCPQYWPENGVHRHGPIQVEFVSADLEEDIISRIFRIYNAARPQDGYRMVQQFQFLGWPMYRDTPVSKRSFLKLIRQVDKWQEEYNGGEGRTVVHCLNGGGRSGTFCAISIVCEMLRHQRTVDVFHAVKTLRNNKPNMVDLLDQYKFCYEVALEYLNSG
smiles,measurement,setting,value
c1ccc(C[n+]2cccc3ccccc32)cc1,outcome,[1],inactive
CN1C(=O)N(c2ccccc2Br)Cc2cnc(Nc3ccc4c(c3)OCC(CO)O4)nc21 (centres undefined),outcome,[2],inactive
Clc1cc(Cl)c2c(c1)N=C1CCCCCN1C2,outcome,[2],inactive
CCN(CC)C(=O)c1cc(S(=O)(=O)Cc2ccccc2)c(N2CCC(c3ccccc3)CC2)cc1N(CC)CCN(C)C,outcome,[3],inactive

# — PubChem BioAssay (EPA / NIEHS)
